This is an account of results in PubChem BioAssay (NCI).

Among the test systems are T-47D breast; BT-549 breast; MDA-MB-435 melanoma; SW-620 colon; MCF7 breast; KM12 colon; HCT-116 colon; HCC-2998 colon.
Experiment in all cases: NCI-60 one-dose screen, 48 h (100 = growth as untreated, 0 = no growth, -100 = all killed)
What all share (conditions): 10 µM unless noted

About 83,000 compounds went through this panel and 20% of them were active in at least one assay; those are over-represented in the sample as a whole.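 Note: values are percent growth. 100 is the growth of untreated cells, values between 100 and 0 indicate rising inhibition; between -100 and 0 indicates cell death.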 A number with no mark means an inactive call. Active and inactive are the calls of the source. How the source made its calls: active means growth percent below 10; inactive means the rest.

For `CCOC(CNC(=O)c1cccc([N+](=O)[O-])c1)OCC`, the growth in the test with T-47D breast is 92.1%; with BT-549 breast, 60.5%; in the test with MDA-MB-435 melanoma it was 103%; in the test with SW-620 colon, 102%; with MCF7 breast, 87.2%; in the test with KM12 colon it was 112%.
As to `CNc1cc(C(=O)O)nc(NC)n1`, the growth in the test with T-47D breast is 102%; in the test with BT-549 breast, 88.7%; in the test on MDA-MB-435 melanoma, 95.6%; with MCF7 breast it was 99.4%; with HCT-116 colon, 104%; in the test on HCC-2998 colon, 94.7%. Also, in the test with KM12 colon, the growth was 102%.
For `Cc1ccccc1OC(=O)c1cccc(Cl)c1`, the growth in the test with T-47D breast is 142%; in the test with BT-549 breast, 107%; with MDA-MB-435 melanoma, 113%; with MCF7 breast it was 108%; with HCT-116 colon, 103%; in the test on HCC-2998 colon, 99.8%. Also, the growth in the test on KM12 colon is 101%.
For `COc1ccc(N(c2nc(-c3ccc([N+](=O)[O-])cc3)cs2)C(C)C)cc1`, the growth in the test on T-47D breast is 53.4%; in the test with BT-549 breast, 97%; in the test on MDA-MB-435 melanoma it was 89%; in the test on SW-620 colon it was 88.1%; in the test on HCT-116 colon, 76.3%; with HCC-2998 colon, 101%. Further, in the test with KM12 colon, the growth is 75.7%.
In the case of `COc1ccc(/C=C2\N=C(Nc3ccccc3)N(NC(=O)c3ccccn3)C2=O)cc1`, the growth in the test on T-47D breast is 63.6%; in the test with BT-549 breast it was 94.1%; in the test with MDA-MB-435 melanoma, 98.7%; in the test with MCF7 breast, 87.5%; with HCT-116 colon, 90.1%; in the test on HCC-2998 colon, 105%. In the test with KM12 colon, the growth is 96.1%.
For `CC(C)C1=NOC(=O)C1=Cc1cn(-c2ccccc2)nc1-c1ccc(Cl)cc1`, the growth in the test on T-47D breast is 74.6%; in the test on BT-549 breast, 117%; in the test on MDA-MB-435 melanoma it was 76.4%; with SW-620 colon it was 61.4%; in the test on HCT-116 colon it was 50.4%; in the test with HCC-2998 colon it was 72.5%. Further, the growth in the test on KM12 colon is 91.7%.
Take `c1nc(N2CCOCC2)c2[nH]ccc2n1`: the growth with T-47D breast is 112%; with BT-549 breast it was 101%; in the test on MDA-MB-435 melanoma, 112%; with SW-620 colon it was 111%; in the test with MCF7 breast, 90.6%; with HCT-116 colon it was 103%. For the same compound, the growth in the test on KM12 colon was 115%.
On to `C[C@H]1[C@H](C)CC[C@]2(C(=O)O)CC[C@]3(C)C(=CC[C@@H]4[C@@]5(C)C/C(=C/c6cccnc6)[C@H](O)C(C)(C)[C@@H]5CC[C@]43C)[C@H]12`, for which the growth in the test on T-47D breast is 15.2% [100 µM]; with BT-549 breast, -7.55% [100 µM] (active); with MDA-MB-435 melanoma it was 7.2% [100 µM] (active); in the test with MCF7 breast, 3.47% [100 µM] (active); with HCT-116 colon it was -24.6% [100 µM] (active); with HCC-2998 colon it was -8.19% [100 µM] (active). The growth in the test on KM12 colon was -37.1% [100 µM] (active).
In the case of `COc1cc(/C=C/C(=O)/C=C/c2ccc(-n3ccnc3C)cc2)ccc1O`, the growth in the test with T-47D breast is 54.5%; in the test with BT-549 breast it was 95.5%; with SW-620 colon it was 2.17% (active); with MCF7 breast it was 4.86% (active); with HCT-116 colon, 90.6%; with HCC-2998 colon, -47.3% (active). The growth with KM12 colon was -49.7% (active).
`C#CCNC(=O)CC[C@]1(C)[C@H]2CC[C@@H]3[C@@H]([C@@](C)(O)CCC=C(C)C)CC[C@@]3(C)[C@]2(C)CC[C@H]1C(=C)C`: the growth with T-47D breast was 37.3% [100 µM]; in the test on BT-549 breast it was 41.8% [100 µM]; in the test with SW-620 colon it was -14.1% [100 µM] (active); in the test with MCF7 breast, 30.5% [100 µM]; with HCT-116 colon, 16.6% [100 µM]; in the test with HCC-2998 colon, 87.2% [100 µM]. Besides, the growth with KM12 colon was 36% [100 µM].
On to `O=C(N=c1n(-c2ccccc2)nc2n1CCN2C1=NCCN1C(=O)c1ccc(Cl)cc1)c1ccc(Cl)cc1`, for which the growth was 50.1% with T-47D breast; 59.6% with BT-549 breast; 68.3% in the test with SW-620 colon; 46% in the test with MCF7 breast; 39.1% in the test on HCT-116 colon; 85.8% in the test on HCC-2998 colon. Moreover, the growth in the test with KM12 colon is 60.7%.
As for `Clc1ccc(/C=N/Nc2nc3ccccc3s2)c(Cl)c1`, the growth in the test on T-47D breast is 74.4%; in the test with BT-549 breast, 115%; with MDA-MB-435 melanoma, 91.9%; in the test with HCT-116 colon, 80.6%; in the test on HCC-2998 colon, 101%; with KM12 colon, 94%.
Consider `CCOC(=O)Nc1ccc2c(c1)/C(=N\NC(=S)NC)c1ccccc1-2`, for which the growth was 66.7% in the test on T-47D breast; 94% in the test on BT-549 breast; 93.6% with SW-620 colon; 74.6% with MCF7 breast; 87.6% in the test on HCT-116 colon; 88.2% in the test on HCC-2998 colon. The growth with KM12 colon was 71%.
Regarding `CCOC(=O)n1cc(C2=C(c3ccc(OC)c(OC)c3)COC2=O)c2ccccc21`, the growth was 48.8% with T-47D breast; 0.425% (active) in the test with BT-549 breast; 26.5% in the test on SW-620 colon; 14.9% in the test with MCF7 breast; 4.07% (active) in the test on HCT-116 colon; 19.2% in the test with HCC-2998 colon. The growth with KM12 colon was 2.26% (active).
Take `CC(C)C1=NOC(=O)C1=Cc1cn(-c2ccccc2)nc1-c1cccc([N+](=O)[O-])c1`: the growth was 84.5% in the test on T-47D breast; 109% with BT-549 breast; 80% with MDA-MB-435 melanoma; 34.7% in the test on HCT-116 colon; 87.3% with HCC-2998 colon; 87% in the test with KM12 colon.
